For 106 compounds, outcome results are on record in PubChem BioAssay AID504843 (Broad Institute, 2011).

Among all 1,200 compounds or so, about 360 (30%) were called active. The rule behind the calls is not given here. A selection follows. A call without a number means that no potency is given here. Potency and affinity values are given separately.

The assay can be described thus: antibacterial activity by ATP level – BacTiter-Glo luminescence, cherry-picked samples, counter-screen, dose response (AID 504843).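 Note: growth measured after 8 h incubation at 30 °C.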 The note with it: bacterial growth; series mostly up to 15 µM. (The purpose of a counterscreen is to sort out artefacts and off-target activity.)
Consider `CCOc1ccc(-c2cn(-c3ccc(OC)cc3)c(SC)n2)cc1`, for which the outcome was inactive. Then `COC(=O)C1=CN(C(C)C)C=C(C(=O)OC)C1c1cccc(OC)c1`, with “inactive”; and `COc1cccc(NC(=O)Nc2cnccn2)c1`, with “inactive”. Turning to `CCOc1ccc2[nH]c(C)c(CN3CCCCC3)c(=O)c2c1`, the call was inactive. In the case of `CCSC1=C(C#N)C(c2ccc(Cl)cc2)C2=C(CCCC2=O)N1` (stereo unspecified), the outcome was inactive. In the case of `CC(C)N1C(=O)NC2(c3ccccc3)N(C)C(=O)N(C)C12c1ccccc1` (stereo unspecified), the compound was classed as inactive.

As to `O=C(N1CCCC1)C12CC3CC(C1)CC(C(=O)N1CCCC1)(C3)C2`, the compound was classed as inactive.

In the case of `CN(C)c1ccc(C(=O)C(O)c2ccc(C(C)(C)C)cc2)cc1` (stereo unspecified), the outcome was inactive. For `CN(C)S(=O)(=O)n1cc(/C=C(\NC(=O)c2ccccc2F)C(=O)N2CCOCC2)c2ccccc21`, the call was inactive. For the compound `CCOc1ccccc1NC(=O)NCc1ccc2c(c1)OCO2`, the compound was classed as inactive. With `O=C(NCc1ccc2c(c1)OCO2)c1c(O)c2cccc3c2n(c1=O)CCC3` the entry was “inactive”.

As for `COCCNc1nc(N)c([N+](=O)[O-])c(NCC2CCCO2)n1` (stereo unspecified), the outcome was inactive. With `Cn1ccc(=Nc2ccc(NC(=O)c3ccc(N=c4ccn(C)c5ccc([N+](=O)[O-])cc45)cc3)cc2)cc1` the entry was “inactive”; with `Cc1cc(=O)[nH]c(SCC(=O)NCc2ccc3c(c2)OCO3)n1`, “inactive”; with `Clc1ccccc1CSc1nnc(-c2cccnc2)n1Cc1ccco1`, “inactive”. With `N=C(N)c1ccc(/C=C/c2ccc(C(=N)N)cc2O)cc1` the entry was “inactive”; with `O=C(Nc1ccc2c(c1)OCCO2)c1ccc(Cl)c(S(=O)(=O)N2CCCCC2)c1`, “inactive”.

`O=C(C1CCCN(S(=O)(=O)c2cccnc2)C1)N1CCn2c1nc1ccccc12` (stereo unspecified): the compound was called inactive. Then `CCOC(=O)c1sc(C)c2c1NC(C)(c1ccccc1)NC2=O` (stereo unspecified), with “inactive”; and `Cc1c(NC(=O)Nc2ccccc2)cccc1[N+](=O)[O-]`, with “inactive”; and `COc1ccc(CN2CSC(=S)N(Cc3ccccc3)C2)cc1`, with “inactive”. Regarding `CC(C)(C)c1nnc(NC(=O)NS(=O)(=O)c2ccccc2)s1`, the outcome was inactive. With `Cc1nc(Nc2ccc(Cl)cc2Cl)sc1C(=O)Nc1ccccc1` the entry was “inactive”; with `O=C(NCc1cccnc1)C(=O)NCC1OCCN1S(=O)(=O)c1ccc(F)cc1` (stereo unspecified), “inactive”; with `Cc1cc(C(=O)NNC(=O)c2ccc(F)cc2)c(C)s1`, “inactive”. On to `O=C(c1n[nH]c2ccccc12)N1CCOCC1`, for which the outcome was inactive. Consider `CCN(CC)CC(=O)N(CC(=O)Nc1c(C)cc(C)cc1C)C1CCCCC1`, for which the result was inactive.

Regarding `CCCCN(C)C(=O)c1cc2cc([N+](=O)[O-])cc(OC)c2oc1=O`, the call was inactive. In the case of `CCOC(=O)c1sc(Nc2nc3ccc(OC)cc3s2)cc1C`, the result was inactive. As to `COc1ccc(S(=O)(=O)N2CCC(C(=O)NCc3cccnc3)CC2)cc1OC`, the compound was called inactive. In the case of `COc1ccc(OC)c(NC(=O)NCc2cccnc2)c1`, the result was inactive. Then `COc1ccc(C(=O)OC(C)CN2CCN(C)CC2)cc1` (stereo unspecified), with “inactive”; and `CC(=O)c1ccc(NC(=O)CSc2nc(N3CCOCC3)nc(N3CCOCC3)n2)cc1`, with “inactive”; and `NC(=O)C1CCN(C(=O)CSc2nc3ccccc3o2)CC1`, with “inactive”. As to `CCCCNC(=O)NNC(=O)c1ccc(F)cc1`, the compound was called inactive. `COc1ccc(C2OC(=O)CC2C(=O)NCc2ccc(F)cc2)cc1OC` (stereo unspecified): the result was inactive.

`O=C(NC(=S)N1CCc2ccccc21)c1ccccc1Cl`: the compound was classed as inactive. With `O=C(O)Cn1cc(C(=S)N2CCOCC2)c2ccccc21` the entry was “inactive”; with `CCOC(=O)N1CCN(c2ccc(C(=O)CC)cc2F)CC1`, “inactive”; with `COCCn1c(=NC(=O)c2ccc3c(c2)OCCO3)sc2cc(S(N)(=O)=O)ccc21`, “inactive”. As for `CCOC(=O)C1=C(C)c2ccccc2OC1(C(=O)OCC)C(C)C` (stereo unspecified), the call was inactive.

Consider `CCOc1ccc(S(=O)(=O)Nc2cc(Cl)ccc2O)cc1`, for which the result was inactive. With `Cc1ccc(NC(=O)CCCc2nc3ccccc3s2)c(O)c1`, the compound was called inactive. Then `O=C(COc1ccc2c3c(c(=O)oc2c1)CCCC3)NCCCn1ccnc1`, with “inactive”. In the case of `O=C(N/N=C/c1cn(-c2cccs2)nc1-c1ccccc1)c1ccccc1O`, the result was inactive. With `Oc1c(Cl)cc(Cl)cc1C1Nc2ccccc2-n2cccc21` (stereo unspecified) the entry was “inactive”; with `COc1ccc(N(C2=NCCCS2)S(=O)(=O)c2ccc(C(C)(C)C)cc2)cc1`, “inactive”. On to `Cc1cc(C(=O)CN2C(=O)C3CC=CCC3C2=O)c(C)n1-c1ccccc1` (stereo unspecified), for which the compound was classed as inactive. For `C=C(C)CSc1nnc(-c2ccc(OC)c(OC)c2)n1N`, the compound was classed as inactive. With `CCCCC1C(=O)N(c2ccccc2)N(c2ccc(O)cc2)C1=O` (stereo unspecified) the entry was “inactive”. With `CCCCOc1ccc(C2CC(=O)N(C)C2=O)cc1` (stereo unspecified) the entry was “inactive”; with `CO[C@H]1/C=C/O[C@@]2(C)Oc3c(C)c(O)c4c(O)c(c5c(c4c3C2=O)NC2(CCN(CC(C)C)CC2)N=5)=NC(=O)/C(C)=C\C=C\[C@H](C)[C@H](O)[C@@H](C)[C@@H](O)[C@@H](C)[C@H](OC(C)=O)[C@@H]1C`, “inactive”. Then `CCc1cccc(CC)c1NC(=S)NCC(c1cccnc1)N(C)C` (stereo unspecified), with “inactive”.

With `O=C(CCCn1c(=O)[nH]c2ccsc2c1=O)N1CCCCC1`, the result was inactive.

For the compound `CCCCNC(=O)COC(=O)CCC(=O)c1cccs1`, the compound was called inactive. With `Cc1n[nH]c(=O)nc1N1CCc2ccccc2C1` the entry was “inactive”; with `CCOc1nc(Nc2ccc(OC)c(Cl)c2)nc(OCC)n1`, “inactive”. `CC1=NN(c2ccccc2)C(=O)C1c1ccccc1` (stereo unspecified): the compound was classed as inactive. In the case of `Cc1ccc(OC(=O)c2cc(=O)c3ccccc3o2)cc1`, the result was inactive.

On to `COc1cccc(-c2nn3c(-c4ccccn4)nnc3s2)c1`, for which the result was inactive. `Clc1ccc(-c2nnc3c4ccccc4nc(N4CCOCC4)n23)cc1Cl`: the compound was classed as inactive. Consider `CC(C)n1ncc2c(C(=O)N3CCN(Cc4ccc(Br)s4)CC3)cc(C3CC3)nc21`, for which the result was inactive.

`CC(=O)c1c(C)[nH]c(C(=O)Nc2ccccc2N2CCOCC2)c1C`: the compound was classed as inactive. `Cc1ccc(CS(=O)(=O)CCC(=O)NCCCN2CCCC2)cc1`: the result was inactive. Then `CCCn1c(N)c(C(=O)CSc2nnnn2-c2ccc(O)cc2)c(=O)n(C)c1=O`, with “inactive”. In the case of `CCc1nnc(NC(=O)C2CCC2)s1`, the call was inactive. For `COCC(=O)Nc1ccccc1Br`, the call was inactive. As for `COc1cc(CN(C2CCCCC2C)S(=O)(=O)c2ccc(S(=O)(=O)NC3CC3)cc2)cc(OC)c1OC` (stereo unspecified), the result was inactive.

For the compound `COc1ccc(-c2cc([C@H]3[C@@H]4C=CCC[C@@]4(C)C(=O)N3Cc3ccccc3)ccc2F)cc1`, the call was inactive. `NS(=O)(=O)c1ccc(CCNc2nc(C(F)(F)F)nc3ccccc23)cc1`: the call was inactive. With `Cc1ccnc(NC(c2cccnc2)c2ccc3cccnc3c2O)c1` (stereo unspecified) the entry was “inactive”; with `CCCOc1cc(C)c(S(=O)(=O)N2CCN(C)CC2)cc1C`, “inactive”; with `O=C1CN(C(=O)COC(=O)c2cc(S(=O)(=O)N3CCOCC3)ccc2Cl)c2ccccc2N1`, “inactive”.

With `Cc1ccc(C)c(NC(=S)N(CCc2ccncc2)C(C)C)c1`, the result was inactive.

Consider `CC(C)Cc1ccc(CN2CCCC(NC(=O)Cn3cnnn3)C2)cc1` (stereo unspecified), for which the call was inactive. Then `COc1cccc(CN2CC(C(=O)NCCOc3cccnc3)CCC2=O)c1` (stereo unspecified), with “inactive”. As for `COCc1cc(CNC(=O)C2CCC(=O)N(Cc3ccccc3OC)C2)[nH]n1` (stereo unspecified), the call was inactive.

As for `CC(C)C[C@@H](CN1CCC[C@@H]1CN1C(=O)C(=O)NC[C@@H]1Cc1ccccc1)N1C[C@H](Cc2ccc(O)cc2)N(CC2CCCCC2)C(=O)C1=O`, the compound was classed as inactive. Then `Cc1cc(Nc2nc3ccccc3nc2Cl)n(-c2ccccc2C)n1`, with “inactive”; and `Cc1cc(C)cc(CSc2nnc(C)c(=O)[nH]2)c1`, with “inactive”; and `Cc1ccc(C)n1-c1ccc(-c2ccnc(N)n2)cc1`, with “inactive”. Turning to `COc1ccc(S(=O)(=O)N(C)c2ccc(C(=O)N3CCOCC3)cc2)cc1`, the call was inactive. Then `O=C(CCNS(=O)(=O)c1ccccc1C(F)(F)F)NCCCN1CCOCC1`, with “inactive”; and `COc1cccc(CNC(=O)CN2C(=O)CCSc3ccc(S(=O)(=O)N4CCCC4)cc32)c1`, with “inactive”; and `O=C(N/C(=C/c1cccc([N+](=O)[O-])c1)C(=O)N1CCOCC1)c1ccc(Br)cc1`, with “inactive”. Consider `COc1ccc(-n2c(O)c(/C=N/NS(=O)(=O)c3cccc([N+](=O)[O-])c3)c3ccccc3c2=O)cc1OC`, for which the result was inactive. For `COC(=O)/C(=C/c1ccco1)NC(=O)c1ccccc1`, the compound was classed as inactive. Turning to `Nc1cc(OC(=O)c2ccc(F)cc2)nn1S(=O)(=O)c1ccc(F)cc1`, the compound was classed as inactive.

For the compound `CCc1nc2ccccc2c(C(=O)OC2CCOC2=O)c1C` (stereo unspecified), the compound was classed as inactive. On to `c1ccc(NC(=NCc2ccco2)c2ccccc2)cc1`, for which the outcome was inactive. For `O=C(O)c1cccc(NC(=O)c2ccccc2)c1`, the outcome was inactive. For the compound `CC(C)c1c(C(=O)N/N=C/C2CC=CCC2)nnn1-c1nonc1N` (stereo unspecified), the result was inactive. With `O=C(CN1CCN(c2ccccc2F)CC1)NC(=O)NCc1ccccc1` the entry was “inactive”; with `Cc1nc(N2CCN(S(=O)(=O)c3ccc(Br)cc3)CC2)c2c(C)c(C)sc2n1`, “inactive”.

As for `O=C(O)c1ccc(CSc2nnc(-c3ccncc3)n2-c2ccc(Cl)cc2)cc1`, the result was inactive.

Take `CCCc1cc(=O)[nH]c2nnc(SCC(=O)Nc3ccc4c(c3)OCCO4)n12`: the call was inactive. For `COC(=O)c1sc(NC(=O)CSc2nnnn2-c2ccc(C)cc2C)nc1C`, the compound was called inactive. As for `COc1ccccc1NS(=O)(=O)c1ccc2[nH]c(=S)oc2c1`, the compound was called inactive. With `c1ccc(C2NCCc3ccccc32)cc1` (stereo unspecified) the entry was “inactive”; with `CCOc1ccc2nc(NC(=O)CN3CCC(n4nnc5cc(F)ccc54)CC3)sc2c1`, “inactive”; with `Cc1cc(C)c2oc(=O)cc(CN3CCN(Cc4ccc5c(c4)OCO5)CC3)c2c1`, “inactive”. `O=C(Nc1ccc(Oc2ccccc2)nc1)C1CCCCN1Cc1ccc(OCCO)cc1` (stereo unspecified): the compound was called inactive. With `CCCNc1nc2c(c(=O)[nH]c(=O)n2C)n1CCCc1ccccc1` the entry was “inactive”. With `COCCCNc1nc2c(c(=O)[nH]c(=O)n2C)n1CC(O)COc1cccc(C)c1` (stereo unspecified) the entry was “inactive”. With `COCCn1c(-c2cccc([N+](=O)[O-])c2)nc2c1c(=O)[nH]c(=O)n2Cc1ccccc1` the entry was “inactive”; with `CCC1CCCCN1Cc1nc2c(c(=O)n(C)c(=O)n2C)n1CCCc1ccccc1` (stereo unspecified), “inactive”.
